High-throughput results as filed in PubChem.
Cardio protect: cardioprotection against H2O2-induced cell death, primary screen, uHTS, H9c2 cells, ATPLite luminescence; 0.63% of 360,000 active; AID 588492, 2011; H9c2 cardiomyocytes, H2O2 injury protection, 2 h; protection from H2O2 cell death, % at 20 µM;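 active means compounds giving at least 50% protection of heart cells from peroxide-induced death in the single-dose screen, raw or plate-pattern-corrected value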;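 further: 0% = DMSO wells with peroxide and 100% = DMSO wells without peroxide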
FAS-TE inh: FAS thioesterase domain inhibitors, primary screen, biochemical, fluorescence intensity, uHTS; 0.67% of 360,000 active; Fatty acid synthase (Homo sapiens), P49327; recombinant FAS-TE, OMFH fluorogenic substrate, fluorescence endpoint; inhibition, % at 15 µM;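 active means compounds whose normalised, plate-corrected inhibition of enzyme fluorescence in the single-dose primary screen is 50% or more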;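 further: 0% = DMSO with enzyme and 100% = substrate without enzyme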
aDG glyco act: activators of alpha-DG glycosylation, primary screen, uHTS, Pro5-aDG cells, AlphaScreen; alpha-DG glycosylation AlphaScreen (IIH6); 0% Pro5, 100% B10-LARGE cell signal; activation, % at 10 µM; AID 624168, 2012; 0.22% of 360,000 active;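 active means activation of at least 8% versus controls, or a plate z-score of at least 8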;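 further: Pro5 are CHO cells carrying HIG-tagged alpha-DG that lacks glycosylation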
Mot1-301 SUMO: yeast Mot1-301 growth rescue at high temperature, primary screen, SUMOylation pathway inhibitor project, S. cerevisiae, ATP luminescence, 38.5C; S. cerevisiae Mot1-301 growth rescue; percent above DMSO median, 100 means doubled; growth rescue, % at 18.8 µM; 1% of 320,000 active; AID 2716, 2010;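 active means every valid replicate shows activation above 250% relative to neutral control wells; inactive means the rest, any valid replicate at or below 250%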;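 further: OY570 slx delta 5 strain wells were the positive control but not used for scaling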
MPTP block: mitochondrial permeability transition pore inhibitors, primary screen, biochemical, isolated mouse mitochondria, absorbance. Ca2+ swelling absorbance, 30 min. inhibition, % at 10 µM. 1.4% of 360,000 active;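 active means inhibition of 50% or more, scaled per plate between neutral and stimulator controls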;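 further: 0% = DMSO wells given calcium and 100% = 1 mM EGTA wells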
CR mimetic SO: reduction of superoxide in aged yeast, primary screen, HTS | superoxide response (% of plate mean), % at 10 µM | S. cerevisiae aged cells, superoxide DHE fluorescence; hits give low values | 0.18% of 330,000 active;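 active means superoxide response under a set limit, about three screen SD below normal, cut at about 65% in these data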;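 further: yeast aged for seven days with compound at 30 °C before DHE staining; 100% = average MFI of all compound-treated wells on the plate with controls excluded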
Rh123 counter: fluorescence retest of MPTP screen hits in isolated mitochondria, single concentration; inhibition, % at 10 µM; shares compounds with MPTP block; 78% of 5,000 active; membrane potential, Rhodamine 123 fluorescence; in the data active means inhibition above about 22%;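 further: 0% = DMSO vehicle and 100% = positive control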
MPTP swell DR: mitochondrial permeability transition pore inhibitors, dose response, biochemical, absorbance, uHTS hits; 58% of 780 active; shares compounds with MPTP block; isolated mitochondria swelling; IC50, µM; in the data active means IC50 below about 20 µM
MPTP cs DR: fluorescent counter-screen in isolated mitochondria, dose response, counter-screen for MPTP inhibitor project, biochemical, fluorescence, uHTS hits; IC50, µM; shares compounds with MPTP block; 49% of 780 active; isolated mitochondria counterscreen, fluorescence read-out; in the data active means IC50 below about 80 µM
Active calls of the source: *; i = inactive; / = no result given. Most compounds without a hit are left out; they make up all but 3.8% or so of the library.

SMILES | Cardio protect | FAS-TE inh | aDG glyco act | Mot1-301 SUMO | MPTP block | CR mimetic SO | Rh123 counter | others
CCOC(=O)[C@]12CCCC=C1N(CCc1ccc(OC)c(OC)c1)C(=O)[C@H](CC(=O)N1CCCC1)C2 | / | / | 0.8 | / | 0.2 | / | /
C[C@@]12C(=O)N(c3cccc(F)c3)C(=O)N1[C@H](c1ccc(Cl)cc1)[C@@H]1C(=O)N(C3CCCCC3)C(=O)[C@@H]12 | -2.1 | 38.8 | 0.0 | 17.6 | 1.0 | 90.2 | /
N#Cc1cc(C(=O)c2ccccc2OCC(=O)Nc2ccccc2Cl)cn(C2CCCCC2)c1=O | -2.2 | 32.5 | -0.3 | -18.4 | 1.2 | 111.4 | /
Fc1ccccc1CNC(=S)Nc1cccc(C(F)(F)F)c1 | -10.7 | 30.0 | 1.5 | 2.7 | 73.8* | 113.3 | 97.3*
COc1ccccc1C(CNC(=O)CN1C(=O)NC(C)(c2ccc3ccccc3c2)C1=O)N1CCCC1 (stereo not given) | 12.5 | -8.7 | 0.2 | / | -2.2 | / | /
CN(C)CCNS(=O)(=O)c1ccc(N2CCc3ccccc32)c([N+](=O)[O-])c1 | -6.1 | -3.1 | 0.5 | i | 88.0* | 131.8 | -6.5 | MPTP swell DR=11.8*;MPTP cs DR=49*
COc1ccc2[nH]c(=O)c(CN(Cc3nnnn3Cc3ccc(F)cc3)CC3CCCO3)cc2c1 (stereo not given) | 32.3 | -6.4 | -0.2 | -7.1 | -1.1 | 99.4 | /
CN(c1ccccc1)S(=O)(=O)c1cccc(NC(=O)c2ccncc2)c1 | -24.1 | -0.5 | 1.5 | -4.3 | 96.3* | 92.7 | 68.9*
O=C1OCCC1=COCCCCCCOC=C1CCOC1=O | 2.0 | -7.2 | 0.1 | / | 0.0 | / | /
CN1CCCC1CCOC(C)(c1ccccc1)c1ccc(Cl)cc1 (stereo not given) | 12.9 | -4.6 | 0.2 | / | 80.7* | / | -11.4 | MPTP swell DR=6.08*;MPTP cs DR=>80
CCC(=O)N1CCN(c2nc3ccccc3s2)CC1 | -19.7 | -7.8 | 0.2 | 542.5 | -0.7 | 99.0 | /
CC(OCC(O)CNCC1COc2ccccc2O1)c1ccc(Cl)cc1 (stereo not given) | -1.1 | 1.6 | 0.0 | 116.8 | 85.8* | 84.6 | -6.2 | MPTP swell DR=14.8*;MPTP cs DR=58*
Cc1ccc(S(=O)(=O)N(C)C[C@@H]2Oc3ccc(NS(C)(=O)=O)cc3CC(=O)N([C@H](C)CO)C[C@@H]2C)cc1 | 10.2 | -10.0 | -0.3 | -7.6 | 0.6 | 126.3 | /
CC(C)C1O/C(=N/C(=O)Nc2ccc(Cl)c(Cl)c2)NC1=O (stereo not given) | -13.5 | 9.3 | -0.1 | -29.2 | 92.9* | 110.4 | 91.6*
COc1ccccc1CNc1nc(NCCOc2ccccc2Cl)c2sccc2n1 | -23.9 | 15.8 | 0.9 | / | 50.5* | / | 91.8*
CC(C)C[C@H]1CN(CCCC[C@H]2CNC(=O)C(=O)N2CCc2ccccc2)C(=O)C(=O)N1CCC1CCCCC1 | / | 5.0 | 0.2 | / | -4.9 | / | /
CCOc1ccccc1CNS(=O)(=O)c1ccc(-c2cnc(C3CC3)o2)cc1 | -21.6 | 19.7 | 0.2 | / | 50.8* | 103.8 | 84.3*
Cc1cc(NC(=O)CCC(=O)N(CC(=O)NC2CCCC2)c2cccc(F)c2)no1 | 9.2 | -4.4 | -0.1 | -2.3 | -0.4 | 92.7 | /
OC(c1nc2ccccc2[nH]1)C(O)c1nc2ccccc2[nH]1 (stereo not given) | -0.8 | -3.5 | 0.1 | -11.6 | 0.6 | 102.4 | /
O=C(Nc1ccc(Cl)c(Cl)c1)Nc1cc(C(=O)N2CCOCC2)ccc1N1CCCCC1 | 0.3 | 1.0 | -0.1 | 19.7 | 94.6* | 96.0 | -2.1 | MPTP swell DR=18.2*;MPTP cs DR=<2.5*
C=CCn1cc(/C=N/Nc2nc3ccccc3[nH]2)c2ccccc21 | -28.1 | -37.5 | 1.9 | 10.1 | 63.4* | 85.3 | -21.9
Cc1cc2nc(CCN(C(=S)NCC(C)C)C3CCCC3)[nH]c2cc1C | -9.7 | 14.2 | 3.7 | -6.4 | 85.0* | 122.8 | 83.7*
COc1ccc(/C=C2\CCCC3C2=NC(=S)NC3c2ccc(OC)cc2)cc1 (stereo not given) | 0.7 | -10.5 | 0.1 | 3.1 | -1.4 | 98.5 | /
CCCC(NCC(O)COc1ccc(-c2ccccc2)cc1)c1ccccc1 (stereo not given) | -24.2 | 1.7 | -0.9 | / | 55.2* | 111.6 | 5.0 | MPTP swell DR=4.02*;MPTP cs DR=48.4*
O=C(Nc1nnc(-c2ccco2)o1)c1ccc(S(=O)(=O)N2CCCCC2)cc1 | 16.8 | -7.8 | 0.1 | / | 0.5 | / | /
SMILES | Cardio protect | FAS-TE inh | aDG glyco act | Mot1-301 SUMO | MPTP block | CR mimetic SO | Rh123 counter | others
OC(COc1ccc(Cl)cc1)CN1CCC(Cc2ccccc2)CC1 (stereo not given) | -0.9 | -10.7 | -0.2 | -1.9 | 1.4 | 90.6 | /
Nc1ncc(Br)cc1S(=O)(=O)Nc1cc(C(F)(F)F)cc(C(F)(F)F)c1 | -15.8 | 30.1 | 0.0 | 13.8 | 85.1* | 118.8 | 84.6*
NS(=O)(=O)c1cccc(NC(=O)CSc2nnc3n2CCCCC3)c1 | 1.7 | -6.0 | -0.1 | 18.2 | 0.8 | 89.3 | /
COc1ccc(C(=O)Nc2ccc3ccccc3n2)cc1OC | 20.5 | 1.7 | 0.1 | -5.7 | 0.1 | 104.3 | /
Cc1ccc(S(=O)(=O)N(C)c2ccc(OC(=O)c3cccs3)cc2)cc1C | -8.8 | 27.4 | -0.2 | 7.5 | -0.9 | 70.3 | /
Cc1cc(C(=O)N/N=C/c2ccc([N+](=O)[O-])cc2)c2ccccc2n1 | 1.0 | -1.4 | -0.1 | -4.9 | 1.9 | 103.0 | /
CCOC(=O)C1CCCN(C(=O)c2cc(F)ccc2C)CC1 (stereo not given) | -2.9 | -2.7 | 1.4 | / | -0.1 | / | /
Cc1ccc(C2=C(O)C(=O)C(c3ccc(C)cc3)=C(O)C2=O)cc1 | 9.8 | 26.6 | -0.3 | / | 55.8* | / | -44.2 | MPTP swell DR=13.6*;MPTP cs DR=<2.5*
CCCCN(C)CCNC(=O)CN1C(=O)CSc2ccc(S(=O)(=O)N3CCCC3)cc21 | 0.2 | -4.9 | 0.0 | 11.3 | -1.2 | 91.3 | /
O=C(NNC(=O)c1cc(-c2cccnc2)nc2ccccc12)Nc1ccc(Cl)cc1 | -4.4 | 17.7 | -0.3 | -4.0 | 86.4* | 109.0 | 85.9*
OCCN1CCN(CC/C=C2/c3ccccc3Sc3ccc(Cl)cc32)CC1 | -18.9 | 0.8 | 1.1 | -9.6 | 94.2* | 108.9 | -21.1
CCN(CC)c1ccc(N=Nc2nn(C)c(C)c2[N+](=O)[O-])cc1 | -10.0 | 24.5 | -0.4 | -2.1 | 32.1 | 78.3 | /
